# Results: PubChem BioAssay (NCI)
# Compounds without any hit were thinned out: in the full panel of roughly 83,000, 20% have a hit.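 Treatment: one concentration, 48 hours, 96-well format. Scoring: percent growth, with anything below 10 considered active.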 Calls of active or inactive are those of the source.
# System: OVCAR-8 ovarian
# Test: NCI-60 one-dose screen, 48 h (100 = growth as untreated, 0 = no growth, -100 = all killed)
# Settings: 10 µM unless noted
# Experimental: Growth inhibition of the OVCAR-8 human tumor cell line is measured as a screen for anti-cancer activity. Cells are grown in 96 well plates and exposed to the test compound for 48 hours. Compounds are tested at a single concentration, which is 10^-5 M for most compounds. The reported endpoint is percent growth (GI% or GIPRCNT), where numbers from 0 - 100% represent growth inhibition, and numbers from -100% - 0 represent cell death. For example, a value of 40 represents 60% growth inhibition. A value of 0 means no net growth occurred over the course of the experiment. A value of -40 indicates 40% of cells at the beginning of the experiment died by the end of the experiment. A value of -100 means all cells are dead at the end of the experiment.
# NCI-60 Human Tumor Cell Lines Screen was performed using the standard one-dose NCI protocol, which is described in more detail at https://dtp.cancer.gov/discovery_development/nci-60/default.htm.
# Compounds with GIPRCNT values below 10 were considered active. Activity score was based on GIPRCNT using the following formula: […]
# Score is 0 for GIPRCNT values of 100 or above, 50 for GIPRCNT values of 0, and 100 for GIPRCNT values of -100.
row,SMILES,growth
1,CC(C)(C)n1cc(-c2ccnc(NCCNS(=O)(=O)c3ccccc3)c2)c(-c2cccc(O)c2)n1,67.2% (inactive)
2,COc1ccc2c(c1)C(=O)/C(=C/c1cccc(OCC(=O)Nc3nc4c(s3)CCCC4)c1)O2,10.4% (inactive)
3,Cc1ccc(Nc2nc(N)nc(Nc3ccc4ccccc4c3)n2)cc1,47.7% (inactive)
4,O=C1Nc2ccccc2C12CC(c1ccc(Cl)cc1)=NN2 (stereo not given),95.2% (inactive)
5,COc1ccc(C2CC(=O)Nc3c2c(C)nn3-c2nc3ccccc3[nH]2)cc1 (stereo not given),108% (inactive)
6,Cc1sc2nc3[nH]/c(=C\c4ccc(Cl)cc4)c(=O)n3c(=O)c2c1C,103% (inactive)
7,CC1=C(C)C(=O)OC([C@](C)(O)[C@]2(O)CC[C@@]3(O)[C@@H]4C[C@H]5O[C@]56CC=CC(=O)[C@]6(C)[C@H]4CC[C@]23COC(=O)c2ccc(C)o2)C1 (stereo not given in full),-13.8% (active)
8,CCN(CC)CC(C)(C)C(=O)/C=C/c1ccccc1,76.6% (inactive)
9,COc1ccc(-c2nc(Nc3cc(C)[nH]n3)c3ccccc3n2)cc1,83.8% (inactive)
10,CCCCCCCCCC(=O)Oc1ccc(/C(=C(/C)Cc2cccc(OC)c2)c2ccc(OCCN(C)C)cc2)cc1,108% (inactive)
11,Nc1cccc(NC(=O)C(=O)Nc2cccc(N)c2)c1,94.8% (inactive)
12,Nc1nc2c(c3ncccc13)C(c1ccc(Cl)c(Cl)c1)Cc1ncccc1-2 (stereo not given),34.2% (inactive)
13,COc1cc(C2CC(=O)c3c(C)nn(-c4nc5ccccc5[nH]4)c3C2)cc(OC)c1OC (stereo not given),25.7% (inactive)
14,Cc1cc(N/N=C/c2nc(-c3ccc(Cl)cc3)oc2C)c2cc(Br)ccc2n1,8.16% (active)
15,CCCCCCCCCCCCS(=O)CC(C)O (stereo not given),103% (inactive)
16,CN1/C(=C\C=C\C2=[N+](C)c3ccccc3C2(C)C)C(C)(C)c2ccccc21,1.34% (active)
17,COc1ccc(CCN2CCCn3c2nc2ccccc2c3=O)cc1,28.8% (inactive)
18,COCCOc1ccc(-c2nc3ccc(-c4nc5ccc(N6CCN(C)CC6)cc5[nH]4)cc3[nH]2)cc1,-39% (active)
19,COc1ccc(Cl)cc1Nc1nc(C(F)(F)F)ccc1C(=O)N/N=C/c1cccnc1,42% (inactive)
20,CN1CCN(Cc2ccc(NC(=O)c3[nH]ncc3Nc3ccnc4ccsc34)cc2)CC1,21.5% (inactive)

row,SMILES,growth
1,Cc1cccc(NC(=O)c2sc3nc4c(cc3c2N)C(=O)CCC4)c1,52.2% (inactive)
2,COc1nc2c(cc1S(=O)(=O)c1ccccc1)CCc1c-2cnn1Cc1ccccc1,54% (inactive)
3,Cc1ccc2c(c1)O/C(=C\c1cccc(OCC(=O)c3ccccc3)c1)C2=O,91.7% (inactive)
4,c1ccc(CSc2ncnc3nc[nH]c23)nc1,120% (inactive)
5,CC[C@H](Nc1cc(C)nc(N)n1)c1nc2cccc(NCc3ccc(C(=O)NO)cc3)c2c(=O)n1-c1ccccc1,17.7% (inactive)
6,Cc1cc(Cl)ccc1Nc1nc(C(F)(F)F)ccc1C(=O)N/N=C/c1ccc(F)cc1,23.1% (inactive)
7,O=c1c2cccc3c(Nc4c(F)cccc4F)ccc(c32)c2nc3ccccc3n12,92.9% (inactive)
8,Cc1cc2cc3cc(C)c(N(C)C)cc3[n+](C)c2cc1N(C)C,23.4% (inactive)
9,CN1CCN(Cc2ccc(NC(=O)c3cncc(C#Cc4cnc(N)c5cccnc45)c3)cc2C(F)(F)F)CC1,29.5% (inactive)
10,CCN(CC)CCCC(C)N/C(=C1\C(=O)NC(=O)\C1=C(/NC(C)CCCN(CC)CC)c1cccc(OC)c1)c1cccc(OC)c1 (stereo not given),5.58% (active)
11,CCOC(=S)SCc1ccc(Cl)cc1,101% (inactive)
12,Cc1cc2c(cc1C)NC1=C(N2)OC(c2c3ccccc3cc3ccccc23)C1=O (stereo not given),-27.4% (active)
13,Cl/C(=N\Nc1ccccc1)c1ccccc1,75.8% (inactive)
14,CCN(CC)CC(O)CNc1c2ccc([N+](=O)[O-])cc2nc2cc(OC)c(OC)cc12 (stereo not given),-2.1% (active)
15,C[C@@H]1CCC2=C(CCC[C@]2(C)C(=O)O)[C@@]1(C)CCc1ccoc1,94.2% (inactive)
16,COc1ccc(C/C(C)=C(\c2ccc(Cl)cc2)c2ccc(OCCN3CCCCCC3)cc2)cc1,89.4% (inactive)
17,CC#CC#Cc1cccc(=O)o1,65.8% (inactive)
18,O=C(/C=C/c1ccc(B(O)O)cc1)/C=C/c1ccc(B(O)O)cc1,72.2% (inactive)
19,Nc1cccc(-c2nc3sccn3c2-c2ccnc(NCCCNS(=O)(=O)c3ccc(C(F)(F)F)cc3)n2)c1,7.14% (active)
20,COC(=O)C12C3C(=O)N(c4ccc(OC)cc4)C(=O)C3C(c3cn(-c4ccccc4)nc3C)N1[C@H](c1cn(-c3ccccc3)nc1C)[C@@H]1C(=O)N(c3ccc(OC)cc3)C(=O)[C@@H]12 (stereo not given in full),99% (inactive)
